Shown are actives, neighbours in structure and some others; about 4.1% of the full set was active somewhere.
DAX1 inh-1: blocks DAX1 repression of SF-1 activated StAR promoter; HEK293T StAR-luciferase reporter, SF-1/DAX-1 repression relief; inhibition, % at 6.8 µM; hit rate 1.1% among 370,000; AID 652010;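 active means inhibition above the mean over all tested compounds plus 3 SD, cut at about 3.6% in these data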;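 further: 0% = DAX-1 cells with DMSO and 100% = cells lacking DAX-1 with DMSO; higher inhibition means more luminescence from relief of DAX-1 repression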
DAX1 inh-2: NR0B1 (DAX1) inhibition | P51843 | HEK293 Gal4-DAX1 luciferase reporter, luminescence | hit rate 0.99% among 340,000 | inhibition, % at 6.75 µM;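 active means inhibition above the mean over all tested compounds plus 3 SD, cut at about 4.2% in these data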;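 further: 0% = DAX1-transfected cells with DMSO and 100% = empty-vector control cells with DMSO; inhibition shows as a rise in luminescence from relieved DAX1 repression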
Target sequence (P51843 207-470 limits assumed): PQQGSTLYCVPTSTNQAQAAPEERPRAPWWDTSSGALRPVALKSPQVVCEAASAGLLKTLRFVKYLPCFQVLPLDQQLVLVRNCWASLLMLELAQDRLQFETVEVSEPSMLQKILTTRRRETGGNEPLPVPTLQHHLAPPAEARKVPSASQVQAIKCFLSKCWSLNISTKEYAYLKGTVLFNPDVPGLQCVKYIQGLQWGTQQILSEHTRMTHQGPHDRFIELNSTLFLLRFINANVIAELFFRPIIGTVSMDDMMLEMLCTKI
ssDAF-12 act: activators of S. stercoralis DAF-12 nuclear receptor | HEK293 ssDAF-12/GRIP1 lit1-tk-luc reporter, luminescence; % of 3 µM dafachronic acid response | activation, % at 6.8 µM | hit rate 1% among 370,000 | AID 652126;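 active means activation above the mean over all tested compounds plus 3 SD, cut at about 0.9% in these data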;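 further: 0% = DMSO-only wells and 100% = 3 µM delta7-dafachronic acid wells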
hgDAF12 agonist: agonists of H. glycines DAF-12 nuclear receptor; HEK293 GAL4-hgDAF12 UAS-luciferase reporter, agonist luminescence; normalized to butyrate control; activation, % at 6.8 µM; hit rate 1.8% among 370,000; AID 687014;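 active means activation above a cutoff set at the mean of all screened compounds plus 3 SD, cut at about 10% in these data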;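 further: 0% = DMSO wells and 100% = sodium butyrate wells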
hcDAF12 agonist: H. contortus DAF-12 activation, primary screen; HEK293 hcDAF-12 lit1-tk-luc reporter, luminescence; 0% DMSO, 100% Δ7-dafachronic acid; activation, % at 6.8 µM; hit rate 1.4% among 370,000; AID 652067;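 active means activation above the mean of all tested compounds plus 3 SD, cut at about 5.5% in these data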;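 further: 100% = response to 3 µM Δ7-dafachronic acid high control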
DAX1 conf: NR0B1 (human) inhibition, confirmation; shares compounds with DAX1 inh-1; HEK293T StAR-promoter luciferase reporter, SF-1/DAX-1 repression; inhibition, % at 6.8 µM; hit rate 87% among 2,400; AID 652134;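 active means inhibition above the average of every tested compound plus 3 SD, cut at about 3.8% in these data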;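 further: 0% = DAX-1 cells with DMSO and 100% = no DAX-1 control cells with DMSO; active compounds raise luminescence by relieving repression of the StAR reporter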
SF1 mutant ctr: counter-screen for DAX1 inhibitors: nonselective inhibitors with SF-1 AF2 mutant; shares compounds with DAX1 inh-1; HEK293 StAR-luciferase, luminescence; inhibition, % at 6.8 µM; hit rate 78% among 2,400; AID 652136;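 active means inhibition above the mean of all tested compounds plus 3 SD, cut at about 3% in these data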;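 further: 0% = DAX-1 transfected cells with DMSO and 100% = cells without DAX-1 with DMSO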
LXRb hcDAF ctr: counter-screen for hcDAF-12 agonists: agonists of human LXR-beta; 3,400 tested, under 10 active; AID 743027; HEK293 Gal4-LXR tk-luc reporter, luminescence, 24 h; normalized: DMSO 0%, positive control 100%; activation, % at 6.8 µM; shares compounds with hcDAF12 agonist;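 active means mean percent activation of the reporter above a cutoff set as the average over tested compounds plus their standard deviation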
Target sequence (P55055 whole entry, looked up, the tested form may be a part): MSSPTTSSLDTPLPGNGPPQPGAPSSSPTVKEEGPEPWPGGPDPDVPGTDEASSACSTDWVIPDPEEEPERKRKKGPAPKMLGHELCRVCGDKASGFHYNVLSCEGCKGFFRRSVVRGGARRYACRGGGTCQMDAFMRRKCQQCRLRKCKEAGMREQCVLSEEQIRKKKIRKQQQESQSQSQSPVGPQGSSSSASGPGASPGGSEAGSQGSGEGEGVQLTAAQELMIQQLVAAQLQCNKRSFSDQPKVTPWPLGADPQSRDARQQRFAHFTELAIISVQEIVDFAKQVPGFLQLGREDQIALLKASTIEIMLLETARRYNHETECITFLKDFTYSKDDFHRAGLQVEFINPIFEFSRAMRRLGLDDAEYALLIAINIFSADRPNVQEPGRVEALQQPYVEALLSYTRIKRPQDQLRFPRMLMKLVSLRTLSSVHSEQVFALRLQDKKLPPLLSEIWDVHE
hcDAF12 ag: hcDAF-12 agonism, confirmation assay; shares compounds with hcDAF12 agonist; HEK293 hcDAF-12 lit1-tk-luc reporter, luminescence; % of Δ7-dafachronic acid response; activation, % at 6.8 µM; hit rate 61% among 3,400; AID 743032;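 active means mean activation across triplicate tests above the threshold derived from the earlier primary screen, cut at about 5.5% in these data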;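 further: 0% = DMSO only wells and 100% = 3 µM Δ7-dafachronic acid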
hgDAF12 conf: hgDAF-12 agonism, confirmation assay; hit rate 80% among 3,300; HEK293 GAL4-hgDAF12 luciferase reporter, agonist mode; percent of butyrate response; shares compounds with hgDAF12 agonist; activation, % at 6.8 µM; AID 743050;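 active means mean activation over triplicate wells above the hit cutoff derived from the earlier primary screen, cut at about 11% in these data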;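 further: 0% = DMSO low control and 100% = 2 mM sodium butyrate high control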
LXR ag 2: counter-screen for DAF-12 agonists: agonists of human LXR-beta; HEK293 Gal4-LXR luciferase reporter, 24 h; shares compounds with hgDAF12 agonist; AID 743051; activation, % at 6.8 µM; 3,300 tested, under 10 active;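 active means mean activation of the triplicate above a set limit carried over from the primary screen, none filed active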
Active calls of the source: *; . = no result given.

SMILES	DAX1 inh-1	DAX1 inh-2	ssDAF-12 act	hgDAF12 agonist	hcDAF12 agonist	DAX1 conf	SF1 mutant ctr	LXRb hcDAF ctr	hcDAF12 ag	hgDAF12 conf	LXR ag 2
CCCC[C@@H]1C(=O)N2N=Cc3ccccc3[C@H]2N2N=Cc3ccccc3[C@@H]12	-1	.	-2	-1	-2	.	.	.	.	.	.
O=C(Cc1ccc(-n2c(=O)[nH]c3ccsc3c2=O)cc1)NCc1cccnc1	-1	-1	-1	-3	-1	.	.	.	.	.	.
O=C(CCc1c[nH]c2ccccc12)N[C@@H](Cc1c[nH]c2ccc(O)cc12)C(=O)O	0	-1	-1	0	-2	.	.	.	.	.	.
O=C(CN1CCCc2ccccc21)NCc1ccc(Cl)cc1	1	.	0	2	2	.	.	.	.	.	.
O=[N+]([O-])c1ccc(COc2ccc(CN3CCCC3)cc2)cc1	4.8*	0	0	15*	2	6.9*	5.6*	.	.	13*	0
COc1ccccc1N(CC(=O)N1CCCC1)S(=O)(=O)c1cc([N+](=O)[O-])ccc1Cl	1	1	-1	0	0	.	.	.	.	.	.
Cc1ccc2nc(C)/c(=N\O)c(C)nc2c1	5.3*	-1	1	15*	10.0*	5.3*	3.2*	0	5	5	0
CCc1ccc(C2=NN(C(C)=O)C(c3ccco3)C2)cc1 (configuration not stated)	4.9*	3	0	15*	4	9.5*	5.5*	.	.	15*	0
CC(=O)c1sc(NC(=O)c2cccc(C)c2)nc1C	4.6*	7.0*	0	20*	5	5.9*	5.4*	.	.	15*	1
CCC(=O)Nc1cccc(-c2ccc(N3CCCCC3)nn2)c1	15*	-1	0	14*	5.9*	10*	4.7*	.	.	15*	1
COCCNC(=O)c1cc(-c2ccccc2)nn1Cc1cc(C)no1	0	0	-1	-3	1	.	.	.	.	.	.
c1ccc(-c2nnc3sc(C4CCCCC4)nn23)cc1	0	.	-2	-1	-2	.	.	.	.	.	.
CSc1ccc(/C=N/NC(=O)c2sccc2C)cc1	5.8*	1	1.7*	16*	7.1*	16*	7.9*	2	6.6*	24*	1
CN1CCN(c2ccc(-c3cccc(NC(=O)COc4ccc(Cl)cc4)c3)nn2)CC1	7.9*	1	1	14*	3	4.5*	2	.	.	10	1
C=CCn1c(C)nnc1SCC(=O)Nc1nccs1	0	0	-1	2	-1	.	.	.	.	.	.
O=C(O)C(=O)Nc1nc(-c2ccc3c(c2)OCCO3)cs1	2	0	-1	2	2	.	.	.	.	.	.
CCC(=O)Nc1cccc(NC(=S)NC(=O)c2ccc(Cl)cc2Cl)c1	1	-1	0	8	0	.	.	.	.	.	.
O=C(/C=C/c1cccc(F)c1)N1CCc2ccccc21	5.6*	3	2.2*	24*	14*	15*	8.4*	2	13*	22*	1
CCC(=O)Nc1cccc(-c2ccc(N3CCN(C)CC3)nn2)c1	.	1	.	.	.	.	.	.	.	.	.
NC(=O)c1ccsc1NC(=O)c1ccc(N2CCCC2=O)cc1	6.7*	-3	1.0*	25*	7.4*	14*	9.6*	1	6.9*	17*	1
CCCCCCCCN1C(=O)[C@@H](CC(=O)NCCC(C)C)C[C@@]2(C(=O)OC)C1=C[C@H](COCc1ccccc1)O[C@@H]2C	-1	.	-2	1	0	.	.	.	.	.	.
O=C(NC(=S)Nc1ncccn1)c1ccc(Cl)cc1Cl	6.7*	5.1*	0	16*	2	14*	9.8*	.	.	14*	1
CC(=O)Cc1nsc(Nc2ccc(F)cc2)n1	0	0	-2	3	0	.	.	.	.	.	.
CC(C)(CNCc1ccccc1)NS(=O)(=O)c1ccc(Cl)cc1	1	0	-1	0	0	.	.	.	.	.	.
Oc1ccccc1C=NNc1nc2ccccc2s1	5.5*	4.4*	3.0*	22*	16*	11*	8.6*	2	17*	19*	1
SMILES	DAX1 inh-1	DAX1 inh-2	ssDAF-12 act	hgDAF12 agonist	hcDAF12 agonist	DAX1 conf	SF1 mutant ctr	LXRb hcDAF ctr	hcDAF12 ag	hgDAF12 conf	LXR ag 2
CCOc1ccc(NC(=O)c2cc(OC)nc3ccccc23)cc1	-1	-2	0	-4	2	.	.	.	.	.	.
O=C(N/N=C\c1ccc[nH]1)c1cncc(Br)c1	0	0	-1	2	-1	.	.	.	.	.	.
COc1ccc2oc3cc(NCCN(C)C)ccc3c(=O)c2c1	16*	.	2.2*	43*	9.2*	22*	13*	2	8.4*	42*	1
O=Nc1c2cc(-c3ccccc3)[nH]nc-2c2ccccc12	5.8*	0	2.7*	23*	20*	5.4*	1	2	19*	12*	1
Cc1ccsc1/C=C/c1ccc2ccccc2n1	5.0*	1	3.0*	16*	23*	7.3*	2	2	22*	15*	2
CCCC(=O)Nc1nc(-c2ccc3c(c2)OCCO3)cs1	5.6*	3	-1	14*	4	6.5*	4.8*	.	.	11*	1
CCOCC(=O)NC(=O)N1C[C@H]2CON(C)[C@H]2C[C@H]1c1ccc(OC)cc1	0	.	-1	1	0	.	.	.	.	.	.
COc1ccc(CN=C2Nc3ccccc3CS2)cc1	4.7*	0	1.2*	14*	5	11*	7.2*	.	.	17*	1
Cc1nnc(NC(=O)c2oc3ccccc3c2C)s1	8.9*	1	1.4*	15*	11*	10.0*	9.5*	1	12*	10*	1
O=C(Nc1ccc2sccc2c1)c1ccc(Cl)s1	9.0*	2	1.4*	21*	15*	20*	11*	2	12*	23*	1
Cc1cc(C)n2cc(COc3ccc4ccccc4c3)nc2n1	6.3*	2	1	17*	8.0*	15*	8.8*	1	6	17*	1
